The values that follow come from PubChem BioAssay (NCATS).

The nature of assay [1]: AP1 Signaling Pathway (AID 357). Further: on the % scale 0 is the no-effect control and ±100 the full control effect. As to conditions: ME-180 AP-1-bla reporter, EGF-induced, beta-lactamase ratio, 5 h; at 17.2 µM (top of the series) unless noted. The method, boiled down: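 Cells are seeded overnight, exposed to compound titrations and an EC50 level of EGF for 5 hours at 37 °C, then loaded with CCF4 dye for 2.5 hours. Beta-lactamase activity under the AP-1 element is read as a blue/green ratio.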

Assay [2] in a line: NFAT Signaling Pathway (AID 444).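 Further: carbachol stimulus at about its EC50 of 1 µM final; on the % scale 0 is the no-effect control and ±100 the full control effect.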 The following applies: Jurkat NFAT-bla M1, carbachol, beta-lactamase ratio, 5 h; at 17.2 µM (top of the series) unless noted. The method in brief:
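Read-out: CCF4 FRET ratio (460 nm/530 nm) after 1 h RT dye loading, used for %activity and AC50 from titration series. Cells: Jurkat NFAT-β-lactamase/M1 line, treated with compound plus 1 uM carbachol for 5 h, 37 °C.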

The nature of assay [3]: Stat Signaling Pathway (AID 446).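 Further: ME-180 cervical cancer cells given 40 pM IL-6 alongside compound; SIE-controlled beta-lactamase reporter measured as 460/530 nm FRET emission ratio; on the % scale 0 is the no-effect control and ±100 the full control effect.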 The method in brief:
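ME-180 SIE-bla cells; overnight plating; cpd + IL-6 40 pM, 5 h, 37 C; LiveBLAzer 2.5 h RT; 460/530 nm emission ratio. Normalized to 300 pM IL-6 and 125 nM JAK inhibitor controls.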

In assay [4] the target is Glucocorticoid receptor (Homo sapiens) (UniProt P04150). In words: GR-GFP Redistribution (AID 450;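 active means compounds whose dose series gives a full or clear partial fitted curve of increased nuclear translocation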; further: potency means the concentration at half of the fitted maximal effect). The following applies: U2OS GR-GFP nuclear translocation, laser cytometry, 2 h.
Chain of Glucocorticoid receptor (Homo sapiens) (P04150 whole entry, looked up, the tested form may be a part): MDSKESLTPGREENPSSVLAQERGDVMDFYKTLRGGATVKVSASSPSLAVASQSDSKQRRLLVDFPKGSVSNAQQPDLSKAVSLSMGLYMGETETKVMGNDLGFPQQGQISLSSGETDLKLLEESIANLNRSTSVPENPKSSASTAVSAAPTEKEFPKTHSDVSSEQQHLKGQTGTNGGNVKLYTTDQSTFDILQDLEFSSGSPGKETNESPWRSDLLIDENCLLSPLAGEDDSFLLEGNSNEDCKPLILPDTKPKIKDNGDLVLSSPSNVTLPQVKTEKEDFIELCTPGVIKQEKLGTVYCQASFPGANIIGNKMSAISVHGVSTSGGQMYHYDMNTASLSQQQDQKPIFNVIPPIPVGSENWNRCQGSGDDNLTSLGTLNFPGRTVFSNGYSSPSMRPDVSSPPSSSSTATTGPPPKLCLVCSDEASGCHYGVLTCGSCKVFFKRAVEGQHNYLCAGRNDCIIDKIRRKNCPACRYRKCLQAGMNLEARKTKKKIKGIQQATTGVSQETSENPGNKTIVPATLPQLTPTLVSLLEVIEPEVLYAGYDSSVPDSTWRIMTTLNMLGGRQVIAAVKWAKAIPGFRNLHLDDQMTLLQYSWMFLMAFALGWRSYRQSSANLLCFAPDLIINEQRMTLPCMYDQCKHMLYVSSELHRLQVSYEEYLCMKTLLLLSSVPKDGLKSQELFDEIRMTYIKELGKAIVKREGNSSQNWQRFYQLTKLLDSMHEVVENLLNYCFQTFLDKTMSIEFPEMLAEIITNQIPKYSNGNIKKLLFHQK
Assay [5] can be described thus: qHTS Assay for Identification of Small Molecule Agonists for Hypoxia Response Element Signaling Pathway (AID 914; active means well fitted activation curve with a large enough effect in the signal ratio, with a control signal flat, not every such curve was filed as active; the % refers to the signal ratio; further: % of control where 0% means no effect). The following applies: ME-180 (cervical carcinoma) HRE-bla reporter, beta-lactamase ratio, CoCl2, 17 h; activation: stronger effect = higher value. The method, boiled down: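 A beta-lactamase reporter under hypoxia response element control in ME-180 cells served as the system. Compound titrations plus EC50 CoCl2 ran 17 h at 37 degrees Celsius; AC50 values were fitted from %Activity.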
(Quantitative high-throughput screening tests each substance at several concentrations.)

Assay [6] concerns the target Glucocorticoid receptor (Homo sapiens) (UniProt P04150). Description: GR-EFC Redistribution (AID 451; calls by dose curve; further: potency means the concentration at half of the fitted maximal effect). The following applies: CHO-K1 GR-EFC translocation, beta-gal luminescence, 2 h. The method, boiled down: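 Translocation of GR-ED fusion to nuclear EA restores b-gal, read by luminescence after 1 h room-temperature detection. Engineered CHO-K1 biosensor cells, 1,000/well, exposed 2 h at 37 C to titrations up to 46 uM final.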

Assay [7] has as its target Mitogen-activated protein kinase 10 (Mus musculus) (UniProt Q61831). Description: JNK3 AlphaScreen Assay (AID 530).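 Further: kinase came from lysate of stimulated human HepG2 cells; signal reports phosphorylation of biotinylated GST-cJun 1-79 at Ser73 with 10 µM ATP; on the % scale 0 is the no-effect control and ±100 the full control effect.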 The method in brief:
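Room-temperature AlphaScreen kinase assay; pre-activated HepG2 lysate as JNK3 source, biotin-GST-cJun(1-79) substrate, 10 uM ATP, compound 15 min preincubation.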
In general terms: Bead proximity is the source of the signal in Alpha formats.

Assay [8] concerns the target Cytochrome P450 2C9 (Homo sapiens) (UniProt P11712). In words: qHTS Assay for Inhibitors and Substrates of Cytochrome P450 2C9 (AID 883; active means well fitted inhibition curve with a large enough effect; further: on the % scale 0 is the no-effect control and ±100 the full control effect; nearly all actives have a fitted effect of over 60% in size). The method in brief:
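Luminescent read-out of deoxyluciferin hydroxylation, normalized to 57uM sulphaphenazole (AC100). Reaction: 10nM enzyme, 100uM Luciferin-H (equal to KM), 25mM KPO4, 10 min compound preincubation, then 60 min with NADPH regeneration, both at 37C.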

Assay [9] addresses Cytochrome P450 2D6 (Homo sapiens) (UniProt P10635). In words: qHTS Assay for Inhibitors and Substrates of Cytochrome P450 2D6 (AID 891; active means well fitted inhibition curve with a large enough effect;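 further: luciferin methyl ether substrate demethylated by CYP2D6 with NADPH regeneration; on the % scale 0 is the no-effect control and ±100 the full control effect; nearly all actives have a fitted effect of over 60% in size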). The method in brief: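 Human CYP2D6 (5 nM) with 30 uM Luciferin-ME EGE (at Km) in 100 mM KPO4, compound preincubated 10 min, then NADPH regeneration system for 60 min at room temperature. Luciferin read by luminescence; normalized to 1.43 uM quinidine.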

In assay [10] the target is Cytochrome P450 2C19 (Homo sapiens) (UniProt P33261). Description: qHTS Assay for Inhibitors and Substrates of Cytochrome P450 2C19 (AID 899; active means well fitted inhibition curve with a large enough effect; further: on the % scale 0 is the no-effect control and ±100 the full control effect; nearly all actives have a fitted effect of over 60% in size). The method, boiled down:
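Luminescence readout of luciferin formed from 10uM Luciferin-H EGE (KM level) by 5 nM CYP2C19 in 50mM KPO4. 60 min NADPH-driven reaction at 37C after 10 min compound preincubation; data scaled to 57uM ketoconazole inhibition.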

In assay [11] the target is 3',5'-cyclic-AMP phosphodiesterase 4B (Homo sapiens) (UniProt Q07343). Description: qHTS Assay for Inhibitors of PDE-IV (AID 607; active means well fitted activation curve with a large enough effect in the main read-out, with a control signal flat, not every such curve was filed as active; further: % of control where 0% means no effect). The method in brief:
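ACTOne HEK293 cells carry a modified cAMP-gated CNG channel and express endogenous PDE4; plated 1000 cells/well, compounds up to 22.9 uM final. Membrane-potential dye fluorescence (ex 535/em 590) was read; parental cells received 10 uM forskolin + 100 uM RO 20-1724.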

Unmarked numbers belong to inactive results. Records with an inconclusive call do not appear. Active and inactive are the calls of the source. Unless noted, the call rests on the fitted dose curve; in most records, active means well fitted curve in either direction with a large enough effect (not every such curve was filed as active); inconclusive means small, poorly fitted or top-dose-only effect, or another doubt; inactive means flat fitted curve, though single readings scatter.

Chain of Cytochrome P450 2C19 (Homo sapiens) (P33261 whole entry, looked up): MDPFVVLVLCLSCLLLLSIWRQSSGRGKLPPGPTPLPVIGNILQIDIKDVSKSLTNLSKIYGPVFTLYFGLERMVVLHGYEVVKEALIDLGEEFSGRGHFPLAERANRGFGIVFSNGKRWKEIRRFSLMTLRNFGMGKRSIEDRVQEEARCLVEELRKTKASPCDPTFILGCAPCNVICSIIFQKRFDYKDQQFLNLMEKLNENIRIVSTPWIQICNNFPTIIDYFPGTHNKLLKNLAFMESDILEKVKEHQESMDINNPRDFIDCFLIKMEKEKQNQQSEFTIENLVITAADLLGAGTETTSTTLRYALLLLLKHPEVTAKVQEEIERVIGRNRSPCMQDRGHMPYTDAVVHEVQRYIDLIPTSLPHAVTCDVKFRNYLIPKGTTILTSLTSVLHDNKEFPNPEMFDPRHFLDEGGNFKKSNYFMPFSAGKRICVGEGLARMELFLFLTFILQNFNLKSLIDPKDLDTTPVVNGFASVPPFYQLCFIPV
Chain of Cytochrome P450 2C9 (Homo sapiens) (P11712 whole entry, looked up): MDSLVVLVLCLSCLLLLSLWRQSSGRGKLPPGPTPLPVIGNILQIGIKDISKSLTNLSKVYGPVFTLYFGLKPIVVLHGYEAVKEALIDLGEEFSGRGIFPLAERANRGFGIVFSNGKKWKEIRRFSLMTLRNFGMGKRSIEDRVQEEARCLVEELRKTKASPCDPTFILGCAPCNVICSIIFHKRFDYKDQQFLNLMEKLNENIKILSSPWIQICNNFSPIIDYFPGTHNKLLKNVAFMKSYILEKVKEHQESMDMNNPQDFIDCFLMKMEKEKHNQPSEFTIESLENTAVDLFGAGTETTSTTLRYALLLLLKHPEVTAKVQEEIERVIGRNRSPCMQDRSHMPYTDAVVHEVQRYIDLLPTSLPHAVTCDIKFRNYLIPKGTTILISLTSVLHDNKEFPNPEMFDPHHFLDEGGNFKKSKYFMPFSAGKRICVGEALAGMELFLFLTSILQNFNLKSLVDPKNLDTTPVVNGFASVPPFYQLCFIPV
Chain of Cytochrome P450 2D6 (Homo sapiens) (P10635 whole entry, looked up): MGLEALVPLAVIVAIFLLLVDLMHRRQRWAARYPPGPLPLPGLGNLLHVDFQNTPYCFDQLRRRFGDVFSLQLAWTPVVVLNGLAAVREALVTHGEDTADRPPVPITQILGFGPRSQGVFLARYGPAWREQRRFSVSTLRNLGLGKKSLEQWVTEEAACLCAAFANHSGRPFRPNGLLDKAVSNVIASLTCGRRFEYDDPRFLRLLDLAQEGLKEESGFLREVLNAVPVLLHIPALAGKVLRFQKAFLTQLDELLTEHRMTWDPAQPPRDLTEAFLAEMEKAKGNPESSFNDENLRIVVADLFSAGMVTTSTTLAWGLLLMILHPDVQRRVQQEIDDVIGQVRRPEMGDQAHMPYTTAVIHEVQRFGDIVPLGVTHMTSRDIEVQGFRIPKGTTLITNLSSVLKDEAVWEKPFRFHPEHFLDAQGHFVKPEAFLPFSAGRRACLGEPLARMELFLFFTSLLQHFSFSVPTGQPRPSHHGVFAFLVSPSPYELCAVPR
Chain of 3',5'-cyclic-AMP phosphodiesterase 4B (Homo sapiens) (Q07343 whole entry, looked up): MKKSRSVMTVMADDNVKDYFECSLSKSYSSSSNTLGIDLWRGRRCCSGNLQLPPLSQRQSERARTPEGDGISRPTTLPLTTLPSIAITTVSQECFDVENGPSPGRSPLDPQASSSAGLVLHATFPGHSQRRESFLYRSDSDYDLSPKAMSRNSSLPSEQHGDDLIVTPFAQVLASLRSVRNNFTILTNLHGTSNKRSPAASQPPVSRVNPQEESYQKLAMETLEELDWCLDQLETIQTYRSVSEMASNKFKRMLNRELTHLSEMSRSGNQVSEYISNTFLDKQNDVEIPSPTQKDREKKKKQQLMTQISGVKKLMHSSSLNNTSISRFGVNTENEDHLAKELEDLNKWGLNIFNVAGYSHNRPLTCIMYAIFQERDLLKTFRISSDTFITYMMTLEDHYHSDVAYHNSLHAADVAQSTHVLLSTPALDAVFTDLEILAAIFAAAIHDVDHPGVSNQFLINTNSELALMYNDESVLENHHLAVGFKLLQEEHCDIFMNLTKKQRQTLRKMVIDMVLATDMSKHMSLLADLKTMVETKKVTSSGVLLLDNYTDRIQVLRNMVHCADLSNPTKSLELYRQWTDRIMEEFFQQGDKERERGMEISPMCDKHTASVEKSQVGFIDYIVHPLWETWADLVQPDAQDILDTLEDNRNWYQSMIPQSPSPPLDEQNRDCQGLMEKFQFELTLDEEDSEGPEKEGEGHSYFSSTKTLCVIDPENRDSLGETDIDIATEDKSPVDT

In the case of `Cc1ccc2c(c1)[C@@H]1CN(C)CC[C@@H]1N2C(=O)Nc1cccc(C(F)(F)F)c1`, the activity change, negative = inhibition is 28.8% in assay [1] and -12.5% in assay [2]. Also, the call in [3] was inactive. The Potency in [4] is above 20.6 µM.
Taken in the same sequence, the figures for `C=CCC1(CN2CCCCCC2=O)C(=O)NC(=O)NC1=O` were 1.22%, 2.02%, “inactive” and above 20.6 µM.
As for `CCN(CC)CCCNC(=O)c1c(O)c2ccccc2n(Cc2ccccc2)c1=O`, in [1], the activity change, negative = inhibition is 27.1%. Besides, in assay [3], the call was inactive. In addition, the Potency in assay [4] was above 20.6 µM.
In the case of `CCCCOCCCn1c(N)c(C(=O)OC(C)COC)c2nc3ccccc3nc21` (stereo not given), the activity change, negative = inhibition is -11.7% in assay [1] and 29.2% in [2]. Also, in assay [4], the Potency is above 20.6 µM.
`CCCc1nc2ccccc2c(=O)n1-c1ccccc1OC`: the activity change, negative = inhibition in assay [1] was -13.4%; in assay [2], 1.18%. Further, in assay [4], the Potency is above 20.6 µM.
`O=C(CN1CCN(CCO)CC1)Nc1ccc(Cl)cc1C(=O)c1ccccc1`: the activity change, negative = inhibition is 3.2% in [1] and 5.95% in assay [2]. The activation in [5] was 0.98%.
As for `O=c1[nH]c(=O)n(-c2cccc(Cl)c2)c(O)c1C=NCCN1CCCCC1`, the activity change, negative = inhibition in assay [1] is -0.739%; in assay [2], -1.95%. In addition, in [4], the Potency was above 20.6 µM.
For `CC1(C)NCCN2C(=O)CSC21` (stereo not given) the same measures were 17.6%, 0.762% and above 20.6 µM.
As for `O=c1[nH]c(=O)n(Cc2ccco2)c(O)c1C=NCCN1CCOCC1`, the activity change, negative = inhibition was 12.8% in assay [1] and -0.917% in assay [2]. The Potency in [4] is above 20.6 µM.
Regarding `CCOC(C(=O)OCC(O)CN(CC)CC)(c1ccccc1)c1ccccc1` (stereo not given), the activity change, negative = inhibition in assay [1] is 4.62%. The result in assay [3] was inactive. Moreover, the Potency in assay [4] was above 20.6 µM.
Consider `CC(C)(C)c1ccc(O)c(C[N+](C)(C)C)c1`, for which the activity change, negative = inhibition in assay [1] is -0.0649% [at 7.69 µM]; in assay [2] it was -16.5% [at 7.69 µM]; in assay [7], -0.903% [at 11.4 µM]. Also, the values for the Potency in assay [4] and in assay [6] were above 46 µM and above 9.22 µM, respectively.
For the compound `C[C@@]12CC[C@H]3[C@@H](CCC4=CC(=O)CC[C@]43C)[C@H]1CCC2=O`, the activity change, negative = inhibition in [1] is 2.25% [at 38 µM]; in assay [2] it was 9.12% [at 38 µM]. Also, the compound was classed as inactive in [7]. Further, the Potency result in [8], in assay [9] and in assay [10] was “inactive” in each case.
For the compound `CC(=O)[C@@]1(O)CC[C@H]2[C@@H]3CC=C4C[C@@H](O)CC[C@]4(C)[C@H]3CC[C@@]21C`, the activity change, negative = inhibition in assay [1] is 0.531%; in assay [2], 10.8%. Besides, the Potency in [4] was above 20.6 µM.
In the case of `CNc1ccc2oc(C[C@@H]3O[C@@]4(CC[C@H]3C)O[C@@H]([C@@H](C)C(=O)c3ccc[nH]3)[C@@H](C)C[C@H]4C)nc2c1C(=O)O`, the figures for the activity change, negative = inhibition in assay [1] and in [2] were 6.83% [at 38 µM] and 90.4% [activator] [at 38 µM] (active), respectively. Besides, the Potency in [6] is above 46 µM. In addition, the compound was called inactive in assay [11].
